PubChem BioAssay (NCATS)
Values without a mark were called inactive. Results filed as inconclusive are left out. Activity calls are given as the source filed them. The call rests on the fitted dose curve; in most records, active means well fitted curve in the direction sought with a large enough effect; inconclusive means small, poorly fitted or top-dose-only effect, or another doubt; inactive means no such curve, though single readings can be large; an effect the other way counts as inactive or inconclusive.

target: ATP-dependent 6-phosphofructokinase (Trypanosoma brucei brucei) (UniProt O15648); test: qHTS Assay to Find Inhibitors of T. brucei phosphofructokinase: hit validation (AID 492961);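 further: luminescence reports ADP formed as PFK phosphorylates fructose-6-phosphate with ATP; on the % scale 0 is the no-effect control and ±100 the full control effect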; settings: T. brucei PFK, ADP-Glo luminescence; series mostly up to 51.4 µM; activity change, negative = inhibition: at the top concentration
Method in brief: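 PFK 1.25 nM, F6P 0.5 mM, ATP 0.1 mM, MgCl2 5 mM, 0.1 M TEA pH 8.0, Tween20 0.01%, BSA 0.1%; 45 min RT. ADP-Glo two-step detection, luminescence. qHTS titration; curve fitting with curve-class categorization.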

Chain of ATP-dependent 6-phosphofructokinase (Trypanosoma brucei brucei) (O15648 whole entry, looked up): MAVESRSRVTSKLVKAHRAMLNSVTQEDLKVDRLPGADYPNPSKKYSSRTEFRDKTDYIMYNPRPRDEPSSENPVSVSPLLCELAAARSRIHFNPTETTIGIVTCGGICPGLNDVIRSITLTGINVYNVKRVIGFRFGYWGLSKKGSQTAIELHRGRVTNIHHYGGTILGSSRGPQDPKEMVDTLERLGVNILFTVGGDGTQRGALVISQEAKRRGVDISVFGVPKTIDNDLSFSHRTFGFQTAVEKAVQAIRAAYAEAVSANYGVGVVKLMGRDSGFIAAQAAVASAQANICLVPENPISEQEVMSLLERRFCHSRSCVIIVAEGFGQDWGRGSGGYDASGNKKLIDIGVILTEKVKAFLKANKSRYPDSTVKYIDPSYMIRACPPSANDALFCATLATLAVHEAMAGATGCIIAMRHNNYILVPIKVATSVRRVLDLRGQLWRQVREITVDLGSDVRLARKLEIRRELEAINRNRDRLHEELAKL

Row | Compound | activity change, negative = inhibition | outcome
1 | Clc1ccc(C(c2ccc(Cl)cc2)C(Cl)(Cl)Cl)cc1 | 0.537% | –
2 | CN1C(=O)CC(=O)N(c2ccccc2)c2cc(Cl)ccc21 | -7.17% | –
3 | O=C1CN=C(c2ccccc2)c2cc([N+](=O)[O-])ccc2N1 | -9.43% | –
4 | CCCCCCC(=O)CCCCCC/C=C/C[C@@H](O)[C@H](O)[C@@](N)(CO)C(=O)O | 2.53% | –
5 | COc1ccc2c(c1)C13CCCC[C@@H]1C(C2)N(C)CC3 (stereo partly drawn) | -7.72% | –
6 | CN1C[C@H](C(=O)N[C@]2(C)O[C@@]3(O)[C@@H]4CCCN4C(=O)[C@H](Cc4ccccc4)N3C2=O)C=C2c3cccc4[nH]cc(c34)C[C@H]21 | 1.39% | –
7 | Nc1ccc([As](=O)(O)O)cc1 | 4.93% | –
8 | COC1CC(=C(c2cccs2)c2cccs2)C[N+](C)(C)C1 (stereo not drawn) | -2.06% | –
9 | COc1cccc([C@@]2(O)CCCC[C@@H]2CN(C)C)c1 | -0.641% | –
10 | CC(C)(C)NCC(O)c1cc(Cl)c(N)c(C(F)(F)F)c1 (stereo not drawn) | 2.15% | –
11 | Nc1ccccc1C(=O)O | 9.46% | –
12 | CCC(C)(C)c1ccc(O)cc1 | -4.17% | –
13 | CN1C(=O)COc2c(C(=O)NC3CN4CCC3CC4)cc(Cl)cc21 (stereo not drawn) | 7.42% | –
14 | COP(=S)(OC)Oc1ccc(SC)c(C)c1 | 10.2% | –
15 | O=C1c2ccccc2C(=O)c2ccccc21 | -10.9% | –
16 | O=C1Nc2ccc(Cl)cc2C(c2ccccc2Cl)=NC1O (stereo not drawn) | 1.3% | –
17 | O=C1Nc2ccc(Cl)cc2C(c2ccccc2)=NC1O (stereo not drawn) | 1.48% | –
18 | Clc1cccc(SC2CCNCC2)n1 | 0% | –
19 | Cc1nnc2n1-c1ccc(Cl)cc1C(c1ccccc1Cl)=NC2 | -5.24% | –
20 | C=CCN1C[C@H](C)N([C@H](c2ccc(C(=O)N(CC)CC)cc2)c2cccc(OC)c2)C[C@H]1C | 7.33% | –
21 | O=C(N/N=C/c1ccc([N+](=O)[O-])o1)c1cc([N+](=O)[O-])cc([N+](=O)[O-])c1O | -8.32% | –
22 | COC(=O)C(c1ccccc1)C1CCCCN1 (stereo not drawn) | -12% | –
23 | CN1C(=O)NC(=O)C(C)(C2=CCCCC2)C1=O (stereo not drawn) | – | inactive
24 | CNC(C)(C)Cc1ccccc1 | -8.27% [at 24.3 µM] | –
25 | COc1c2c(cc3c1OCO3)CCN(C)C2 | 11.3% [at 24.3 µM] | –
26 | CCCC(C)(COC(N)=O)COC(N)=O | 11.2% | –
27 | CC(C)NC(C)C | 0.269% | –
28 | NC(=O)CS(=O)C(c1ccccc1)c1ccccc1 (stereo not drawn) | -4.38% | –
29 | O=C1c2ccccc2C(=O)C1C(=O)C(c1ccccc1)c1ccccc1 | 21.5% | –
30 | Cc1nnc2n1-c1ccc(Cl)cc1C(c1ccccc1)=NC2 | -8.83% | –

system: not listed separately; test: Inducers of the Endoplasmic Reticulum Stress Response (ERSR) in human glioma: Validation (AID 504836); settings: human glioma cells, ER stress response reporter; series mostly up to 38.3 µM; activation: at the top concentration; further: 0% is about no effect
Method in brief: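 Stably transfected U87-MG human glioma cells carrying a GRP78-based luminescent sensor were seeded at 1000 cells/well, pin-dosed with compounds and incubated 16 h. Luciferase reagent was then added, and end-point luminescence was read after 10 min at room temperature.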

Row | Compound | activation [%]
31 | CCN(CC)CC#CCOC(=O)C(O)(c1ccccc1)C1CCCCC1 (stereo not drawn) | -2.55
32 | CC(=O)N1CCN(c2ccc(OC[C@H]3CO[C@](Cn4ccnc4)(c4ccc(Cl)cc4Cl)O3)cc2)CC1 | -1.15
33 | Nc1nc2ccc(OC(F)(F)F)cc2s1 | -3.72
34 | CN=C(NC#N)NCCSCc1nc[nH]c1C | -3.47

target: Ubiquitin carboxyl-terminal hydrolase 1 (Homo sapiens) (UniProt O94782); test: Inhibitors of USP1/UAF1: Pilot qHTS (AID 504865); settings: purified USP1/UAF1, Ub-rhodamine cleavage fluorescence; series mostly up to 114 µM; activity change, negative = inhibition: at the top concentration; further: nearly all actives have a fitted effect of over 35% in size; further: potency means the concentration at half of the fitted maximal effect;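 on activity change, negative = inhibition: rhodamine fluorescence freed from ubiquitin-rhodamine substrate followed over time; top concentration of the series differs between compounds; on the % scale 0 is the no-effect control and ±100 the full control effect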
Method in brief: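 USP1/UAF1 complex at 1 nM preincubated 15 min at room temperature with compound, then Ub-Rho substrate added at 150 nM final. Fluorescence (480/540 nm) read kinetically in 50 mM HEPES pH 7.8, 0.5 mM EDTA, 1 mM TCEP, 0.1 mg/ml BSA, 0.01% Tween-20.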

Chain of Ubiquitin carboxyl-terminal hydrolase 1 (Homo sapiens) (O94782 whole entry, looked up): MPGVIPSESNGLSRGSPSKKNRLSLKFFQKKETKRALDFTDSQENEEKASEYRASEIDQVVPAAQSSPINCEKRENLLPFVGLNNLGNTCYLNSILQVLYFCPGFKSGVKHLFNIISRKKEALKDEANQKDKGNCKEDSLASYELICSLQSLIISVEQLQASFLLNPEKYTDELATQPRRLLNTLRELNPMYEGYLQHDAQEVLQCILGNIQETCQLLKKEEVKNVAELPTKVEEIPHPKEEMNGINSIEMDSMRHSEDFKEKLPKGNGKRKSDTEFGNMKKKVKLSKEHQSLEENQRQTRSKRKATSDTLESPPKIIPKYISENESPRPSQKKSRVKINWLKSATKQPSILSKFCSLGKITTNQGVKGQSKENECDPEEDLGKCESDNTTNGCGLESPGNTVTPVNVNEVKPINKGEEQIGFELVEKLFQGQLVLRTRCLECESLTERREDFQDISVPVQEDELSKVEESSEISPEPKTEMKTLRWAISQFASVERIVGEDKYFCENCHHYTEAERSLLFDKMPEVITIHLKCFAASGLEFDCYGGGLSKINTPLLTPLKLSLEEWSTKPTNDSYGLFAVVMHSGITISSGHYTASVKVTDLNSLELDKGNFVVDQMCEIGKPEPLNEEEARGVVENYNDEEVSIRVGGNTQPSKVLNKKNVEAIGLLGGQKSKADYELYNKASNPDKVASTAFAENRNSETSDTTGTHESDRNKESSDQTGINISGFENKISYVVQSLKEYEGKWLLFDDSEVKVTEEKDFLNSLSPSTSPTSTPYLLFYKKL

Row | Compound | Potency | activity change, negative = inhibition
35 | Clc1ccc(C(c2ccc(Cl)cc2)C(Cl)(Cl)Cl)cc1 | inactive | –
36 | CN1C(=O)CC(=O)N(c2ccccc2)c2cc(Cl)ccc21 | – | -5.99%
37 | O=C1CN=C(c2ccccc2)c2cc([N+](=O)[O-])ccc2N1 | – | -6.66%
38 | CC(=O)N1CCN(c2ccc(OC[C@H]3CO[C@](Cn4ccnc4)(c4ccc(Cl)cc4Cl)O3)cc2)CC1 | – | -13.8%
39 | CCCCCCC(=O)CCCCCC/C=C/C[C@@H](O)[C@H](O)[C@@](N)(CO)C(=O)O | – | 0.843%
40 | COc1ccc2c(c1)C13CCCC[C@@H]1C(C2)N(C)CC3 (stereo partly drawn) | – | 3.31% [at 54.9 µM]
41 | Nc1ccc([As](=O)(O)O)cc1 | – | 1.54%
42 | COC1CC(=C(c2cccs2)c2cccs2)C[N+](C)(C)C1 (stereo not drawn) | – | -7.07%
43 | COc1cccc([C@@]2(O)CCCC[C@@H]2CN(C)C)c1 | – | -4.55%
44 | CC(C)(C)NCC(O)c1cc(Cl)c(N)c(C(F)(F)F)c1 (stereo not drawn) | – | -11.2%
45 | Nc1ccccc1C(=O)O | – | 3.65%
46 | CN1C(=O)COc2c(C(=O)NC3CN4CCC3CC4)cc(Cl)cc21 (stereo not drawn) | – | 1.51%
47 | COP(=S)(OC)Oc1ccc(SC)c(C)c1 | inactive | –
48 | O=C1c2ccccc2C(=O)c2ccccc21 | inactive | –
49 | O=C1Nc2ccc(Cl)cc2C(c2ccccc2Cl)=NC1O (stereo not drawn) | – | -9.43%
50 | O=C1Nc2ccc(Cl)cc2C(c2ccccc2)=NC1O (stereo not drawn) | – | -2.64%
51 | Clc1cccc(SC2CCNCC2)n1 | inactive | –
52 | Cc1nnc2n1-c1ccc(Cl)cc1C(c1ccccc1Cl)=NC2 | – | -0.449%
53 | C=CCN1C[C@H](C)N([C@H](c2ccc(C(=O)N(CC)CC)cc2)c2cccc(OC)c2)C[C@H]1C | inactive | –
54 | O=C(N/N=C/c1ccc([N+](=O)[O-])o1)c1cc([N+](=O)[O-])cc([N+](=O)[O-])c1O | – | -4.24%
55 | COC(=O)C(c1ccccc1)C1CCCCN1 (stereo not drawn) | – | 3.39%
56 | CN1C(=O)NC(=O)C(C)(C2=CCCCC2)C1=O (stereo not drawn) | inactive | –
57 | CNC(C)(C)Cc1ccccc1 | inactive | –
58 | COc1c2c(cc3c1OCO3)CCN(C)C2 | – | 14.4% [at 54.9 µM]
59 | CCCC(C)(COC(N)=O)COC(N)=O | – | 0.482%
60 | CC(C)NC(C)C | – | -1.47%
61 | NC(=O)CS(=O)C(c1ccccc1)c1ccccc1 (stereo not drawn) | inactive | –
62 | O=C1c2ccccc2C(=O)C1C(=O)C(c1ccccc1)c1ccccc1 | 31.6 µM (active) | –
63 | Cc1nnc2n1-c1ccc(Cl)cc1C(c1ccccc1)=NC2 | – | -5.73%
